Data taken from PubChem BioAssay (NCI).
About 79,000 compounds went through this panel and 15% of them were active in at least one assay; those are over-represented in the sample as a whole. Activity calls are given as the source filed them. No stated cut-off is given here; in the data, active means growth inhibition above about 70%; inactive means the rest.

Assays:
[1] = NCI Yeast Anticancer Drug Screen. Data for the rad52 strain (AID 147);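 further: 0% = growth of vehicle-treated control cultures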; conditions: S. cerevisiae rad52 mutant growth inhibition, active compounds read high
In short: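 DNA repair-defective yeast; compound exposure; growth scored against vehicle controls.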

[2] = NCI Yeast Anticancer Drug Screen. Data for the wt1 strain (AID 149);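 further: 0% = growth of vehicle-treated wt1 cultures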; conditions: S. cerevisiae wt1 strain (SPY 50644) growth inhibition, active compounds read high
In short: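 Yeast wt1 strain exposed to compounds; growth inhibition measured relative to vehicle-treated controls.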

[3] = NCI Yeast Anticancer Drug Screen. Data for the rad50EPP+ strain (AID 151);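 further: 0% = growth of vehicle-treated control cultures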; conditions: S. cerevisiae rad50 mutant strain, active compounds read high
In short: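 rad50EPP+ yeast treated with test compounds. Readout: growth vs vehicle control.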

[4] = NCI Yeast Anticancer Drug Screen. Data for the mgt1 strain (AID 153); conditions: S. cerevisiae mgt1 mutant growth inhibition, active compounds read high
In short: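 Growth inhibition relative to vehicle controls was scored for the mgt1 yeast strain after compound exposure.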

[5] = NCI Yeast Anticancer Drug Screen. Data for the rad50 strain (AID 155);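 further: 0% = growth of vehicle-only cultures of the same strain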; conditions: S. cerevisiae rad50 strain growth inhibition, active compounds read high
In short: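 Yeast carrying a defined DNA repair defect were exposed to test compounds, and growth was compared with vehicle-treated controls to give percent inhibition.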

[6] = NCI Yeast Anticancer Drug Screen. Data for the mec2-1 strain (AID 157); conditions: S. cerevisiae mec2-1 strain, active compounds read high
In short: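 Growth inhibition is read against vehicle-treated controls after compound exposure of the mec2-1 yeast strain, which is defective in DNA damage repair or cell cycle control.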

[7] = NCI Yeast Anticancer Drug Screen. Data for the rad14 strain (AID 159);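 further: 0% = growth of vehicle-treated control cultures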; conditions: S. cerevisiae rad14 strain growth inhibition, active compounds read high
In short: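 Yeast cells carrying a defined DNA-repair defect were exposed to compounds, and growth inhibition was calculated relative to vehicle-treated control cultures.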

[8] = NCI Yeast Anticancer Drug Screen. Data for the sgs1 mgt1 strain (AID 161);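 further: 0% = growth of cultures given vehicle only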; conditions: S. cerevisiae sgs1 mgt1 strain, active compounds read high
In short: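 Growth of a repair-deficient yeast mutant was monitored after compound treatment and expressed as inhibition relative to vehicle-treated cultures.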

[9] = NCI Yeast Anticancer Drug Screen. Data for the CLN2oe strain (AID 163);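 further: 0% = growth of vehicle-only control cultures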; conditions: S. cerevisiae CLN2oe strain, active compounds read high
In short: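 Compound-treated yeast; growth vs vehicle ctrl = % inhibition. Genetically altered strain (cell-cycle control).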

[10] = NCI Yeast Anticancer Drug Screen. Data for the cln2 rad14 strain (AID 165);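 further: 0% = growth equal to vehicle treated cultures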; conditions: S. cerevisiae cln2 rad14 strain, active compounds read high
In short: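 Growth inhibition, relative to vehicle-treated controls, is the read-out. The test organism is a yeast strain with defined genetic alterations, cln2 rad14.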

[11] = NCI Yeast Anticancer Drug Screen. Data for the bub3 strain (AID 167); conditions: S. cerevisiae bub3 mutant strain, active compounds read high
In short: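 Compounds were applied to a genetically altered yeast strain carrying a cell-cycle control defect. Growth inhibition was scored against vehicle-treated controls.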

[12] = NCI Yeast Anticancer Drug Screen. Data for the wt2 strain (AID 169);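 further: 0% = growth of vehicle-treated yeast cultures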; conditions: S. cerevisiae wt2 strain growth inhibition, active compounds read high
In short: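 Compound exposure of yeast; growth compared with vehicle controls; inhibition reported.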

[13] = NCI Yeast Anticancer Drug Screen. Data for the mlh1 strain (AID 171);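 further: 0% = growth of vehicle-treated control cultures of the same strain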; conditions: S. cerevisiae mlh1 strain growth inhibition, active compounds read high
In short: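 Compounds are applied to a genetically altered yeast strain, and its growth is compared with that of vehicle-treated cultures to give percent inhibition.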

[14] = NCI Yeast Anticancer Drug Screen. Data for the sgs1 strain (AID 173);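 further: 0% = growth of vehicle-only control cultures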; conditions: S. cerevisiae sgs1 mutant, active compounds read high
In short: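 Compounds applied to genetically altered yeast; growth compared with vehicle-treated cultures to give % inhibition.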

[15] = NCI Yeast Anticancer Drug Screen. Data for the mlh1 rad18 strain (AID 175); conditions: S. cerevisiae mlh1 rad18 strain growth inhibition, active compounds read high
In short: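 Cells of a genetically altered yeast strain, deficient in DNA damage repair, were treated with compound. Their growth was then compared with that of vehicle-treated cultures to give inhibition.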

[16] = NCI Yeast Anticancer Drug Screen. Data for the rad18 strain (AID 177); conditions: S. cerevisiae rad18 mutant growth inhibition, active compounds read high
In short: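 Compounds are applied to a repair-deficient yeast strain, and growth is compared with that of vehicle-treated cultures to give percent inhibition.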

[17] = at 5.0 µM (retest, dose inferred, filed as 0.5)
[18] = at 50.0 µM (retest, dose inferred, filed as 5.0)

Measured: growth inhibition

COc1ccc(N=N/C(=N\NC(=O)c2cc(Br)ccc2O)c2ccc(N(CCC#N)CCC#N)cc2OC)cc1
inactive: [1]; at 1.2 µM 29% | [1]; at 3.7 µM 44% | [1]; at 11.0 µM 44% | [1]; at 33.0 µM 57% | [2]; at 1.2 µM 15% | [2]; at 3.7 µM 17% | [2]; at 11.0 µM 9% | [2]; at 33.0 µM 5% | [2]; at 100.0 µM 51% | [3]; at 1.2 µM -4% | [3]; at 3.7 µM -7% | [3]; at 11.0 µM -11% | [3]; at 33.0 µM -19% | [3]; at 100.0 µM 24% | [4]; at 1.2 µM 33% | [4]; at 3.7 µM 35% | [4]; at 11.0 µM 24% | [4]; at 33.0 µM 46% | [4]; at 100.0 µM 69% | [5]; at 1.2 µM 46% | [5]; at 3.7 µM 43% | [5]; [17] 20% | [5]; at 11.0 µM 49% | [5]; at 33.0 µM 59% | [5]; [18] 25% | [5]; at 50.0 µM 45.1% | [6]; at 1.2 µM -4% | [6]; at 3.7 µM -6% | [6]; [17] 22% | [6]; at 11.0 µM -8% | [6]; at 33.0 µM 13% | [6]; [18] 24% | [6]; at 50.0 µM 43.4% | [6]; at 100.0 µM 31% | [7]; at 1.2 µM 33% | [7]; at 3.7 µM 26% | [7]; at 11.0 µM 21% | [7]; at 33.0 µM 3% | [7]; at 100.0 µM 45% | [8]; [17] -8% | [8]; [18] 69% | [8]; at 50.0 µM 8.9% | [9]; at 1.2 µM 11% | [9]; at 3.7 µM 14% | [9]; at 11.0 µM 24% | [9]; at 33.0 µM 33% | [9]; at 100.0 µM 28% | [10]; [17] -4% | [10]; [18] 32% | [10]; at 50.0 µM 30.9% | [11]; at 1.2 µM 28% | [11]; at 3.7 µM 14% | [11]; [17] 19% | [11]; at 11.0 µM 16% | [11]; at 33.0 µM 49% | [11]; [18] 69% | [11]; at 50.0 µM 43.4% | [11]; at 100.0 µM 68% | [12]; at 1.2 µM -20% | [12]; at 3.7 µM -11% | [12]; at 11.0 µM -15% | [12]; at 33.0 µM -9% | [12]; at 100.0 µM 65% | [13]; at 1.2 µM 33% | [13]; at 3.7 µM 35% | [13]; at 11.0 µM 24% | [13]; at 33.0 µM 46% | [13]; at 100.0 µM 69% | [14]; at 1.2 µM 34% | [14]; at 3.7 µM 37% | [14]; at 11.0 µM 33% | [14]; at 33.0 µM 42% | [15]; [17] 20% | [15]; [18] 26% | [15]; at 50.0 µM 65.4% | [16]; at 1.2 µM 14% | [16]; at 3.7 µM 20% | [16]; at 11.0 µM 18% | [16]; at 33.0 µM 33% | [16]; at 100.0 µM 49%
active: [1]; at 100.0 µM 71% | [5]; at 100.0 µM 82% | [14]; at 100.0 µM 71%

O=C1c2ccccc2CCC1(Br)Br
active: [1]; at 11.0 µM 81% | [1]; at 33.0 µM 99% | [1]; at 100.0 µM 99% | [2]; at 33.0 µM 99% | [2]; at 100.0 µM 99% | [3]; at 3.7 µM 82% | [3]; at 11.0 µM 97% | [3]; at 33.0 µM 99% | [3]; at 100.0 µM 99% | [4]; at 33.0 µM 99% | [4]; at 100.0 µM 99% | [5]; at 33.0 µM 99% | [5]; [18] 99% | [5]; at 50.0 µM 99.2% | [5]; at 100.0 µM 99% | [6]; at 11.0 µM 76% | [6]; at 33.0 µM 99% | [6]; [18] 100% | [6]; at 50.0 µM 99.3% | [6]; at 100.0 µM 99% | [7]; at 33.0 µM 99% | [7]; at 100.0 µM 99% | [8]; [18] 99% | [8]; at 50.0 µM 99.2% | [9]; at 11.0 µM 93% | [9]; at 33.0 µM 99% | [9]; at 100.0 µM 99% | [10]; [18] 100% | [10]; at 50.0 µM 99.4% | [11]; at 11.0 µM 74% | [11]; at 33.0 µM 99% | [11]; [18] 99% | [11]; at 50.0 µM 99.2% | [11]; at 100.0 µM 99% | [12]; at 33.0 µM 99% | [12]; at 100.0 µM 99% | [14]; at 11.0 µM 76% | [14]; at 33.0 µM 99% | [14]; at 100.0 µM 99% | [15]; [17] 85% | [15]; [18] 99% | [15]; at 50.0 µM 99.3% | [16]; at 11.0 µM 75% | [16]; at 33.0 µM 99% | [16]; at 100.0 µM 99%
inactive: [1]; at 1.2 µM 11% | [1]; at 3.7 µM 27% | [2]; at 1.2 µM 1% | [2]; at 3.7 µM 11% | [2]; at 11.0 µM 36% | [3]; at 1.2 µM 55% | [4]; at 1.2 µM 2% | [4]; at 3.7 µM 11% | [4]; at 11.0 µM 53% | [5]; at 1.2 µM 11% | [5]; at 3.7 µM 22% | [5]; [17] 50% | [5]; at 11.0 µM 69% | [6]; at 1.2 µM 9% | [6]; at 3.7 µM 21% | [6]; [17] 21% | [7]; at 1.2 µM 7% | [7]; at 3.7 µM 14% | [7]; at 11.0 µM 51% | [8]; [17] 63% | [9]; at 1.2 µM 9% | [9]; at 3.7 µM 13% | [10]; [17] 18% | [11]; at 1.2 µM 1% | [11]; at 3.7 µM 15% | [11]; [17] 61% | [12]; at 1.2 µM 5% | [12]; at 3.7 µM 13% | [12]; at 11.0 µM 62% | [14]; at 1.2 µM 13% | [14]; at 3.7 µM 23% | [16]; at 1.2 µM 13% | [16]; at 3.7 µM 23%
